± gives the standard deviation of the averaged measurements. Over roughly 33,000 sequences, “E-score (rank enrichment, -0.5 to 0.5)” has its median near -0.0028; the highest 2% begin near 0.23. Many of the other results were omitted from the sample, so the highest values are more common in it than they were.
What follows are sequences tested on 2Sb-muMax20 (muMax20 with two 1,3-bis(methyl)benzene Cys staples, A13C/A17C and Q88C/A92C, C-terminal Lys) (assay: PBM 8-mer E-score (E-score (rank enrichment, -0.5 to 0.5)); higher = stronger preferential binding).
Protocol: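 Protein binding microarray (universal PBM chip covering all 10-mers in fixed probe flanks) with chemically synthesized human Max(13-93) bHLH-LZ analogs (not full-length Max) bearing noncanonical residues (hArg, Tha, Aib, Nle at 65) and aromatic Cys staples. Read-out per 8-mer (and its reverse complement): E-score (rank-based enrichment, -0.5 to 0.5) and Z-score of median probe intensity.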

Sequence | PBM 8-mer E-score
AACGTGAC | 0.128 ± 0.0036
AAAACGTT | 0.189 ± 0.024
ACGCACAT | 0.235 ± 0.024
GCGTGGTA | 0.0782 ± 0.019
ACCGGGAT | -0.253 ± 0.025
CCGAGCCA | -0.115 ± 0.0049
TCTCGCCA | 0.0619 ± 0.024
AATATTAA | 0.335 ± 0.045
CTCCTTGC | -0.0809 ± 0.064
TACCTATA | 0.116 ± 0.032
AAAATGCA | 0.127 ± 0.02
TATACCCA | 0.0636 ± 0.015
CGGCGCCG | -0.0151 ± 0.033
CTGATATA | 0.0373 ± 0.023
ATCGTAAG | 0.0321 ± 0.021
CCCTCCCC | 0.157 ± 0.25
AAATTATG | 0.168 ± 0.0019
ATTTTAAA | 0.126 ± 0.03
CCCAAATA | 0.24 ± 0.02
TTCCCAAA | 0.0153 ± 0.013
CAGGATAG | 0.0195 ± 0.012
GATAGATA | -0.0327 ± 0.03
CTTGGGGA | 0.269 ± 0.046
GATCTTGA | 0.246 ± 0.03
ACGTGGTA | 0.216 ± 0.024

Sequence | PBM 8-mer E-score
CGAATGCA | 0.248 ± 0.035
CTGTATGC | 0.0233 ± 0.062
ACCGCTAT | -0.0561 ± 0.049
GACCAGCA | 0.0345 ± 0.019
ACAGTGAG | -0.03 ± 0.013
CAACCCCG | -0.0958 ± 0.017
AAGGTACT | -0.0359 ± 0.027
AGTAAGTG | 0.2306 ± 0.0021
AGACAATG | -0.0359 ± 0.045
CACACTTA | 0.15 ± 0.045
CTCTCCAG | -0.198 ± 0.013
ATGTAGTG | 0.156 ± 0.049
TAAGGCTA | 0.0712 ± 0.066
CAAGGGGG | -0.105 ± 0.048
ATAACTAA | 0.112 ± 0.031
AGTCGCAT | 0.00112 ± 0.0029
AAACCCTC | 0.0564 ± 0.037
ACAACAAA | 0.189 ± 0.045
GTATATTA | 0.188 ± 0.012
ATGAGGTG | 0.103 ± 0.034
CAGTTCAG | 0.0182 ± 0.11
GCCCGCCC | 0.108 ± 0.057
ACAACACC | 0.257 ± 0.014
CAGGGAGC | -0.238 ± 0.051
CGCTCGAG | 0.136 ± 0.036

Sequence | PBM 8-mer E-score
CTAATTAA | 0.0454 ± 0.045
ACCCACCC | 0.417 ± 0.02
TGTATACA | 0.259 ± 0.05
ACGTTATA | 0.105 ± 0.0054
CAGCCCCA | 0.166 ± 0.062
ATAGCAAA | 0.1715 ± 0.0012
AAATGTGG | 0.114 ± 0.11
TTATTGAA | 0.3 ± 0.015
TACTTTCA | 0.0779 ± 0.057
CCCGAGAG | -0.255 ± 0.041
GCGCATAC | 0.0299 ± 0.0056
CCCCCACG | 0.0751 ± 0.11
ATTTAAAC | 0.167 ± 0.021
ATAAAGCA | 0.261 ± 0.077
ACAACCCC | 0.237 ± 0.088
GTTGAAAA | 0.103 ± 0.084
CCTGTTTA | 0.137 ± 0.0084
CTAATTGA | 0.053 ± 0.057
AGGCATAG | 0.017 ± 0.038
AATCCCAT | 0.185 ± 0.057
AATTGGAA | 0.00538 ± 0.0076
ATACAACG | 0.252 ± 0.027
AACAATGC | 0.23 ± 0.044
AAAAGTAC | 0.239 ± 0.074
AACCGATA | -0.0929 ± 0.094

Sequence | PBM 8-mer E-score
GATTCGAC | -0.119 ± 0.031
AGAGAAGG | -0.029 ± 0.046
AATGGCGG | -0.0858 ± 0.063
ATTCATTC | 0.249 ± 0.029
AATGCATT | 0.282 ± 0.018
AATATTAT | 0.259 ± 0.0099
AATGGTGG | 0.0724 ± 0.034
ATGCCGAC | -0.112 ± 0.0097
GCTAGAAA | 0.197 ± 0.055
CGCCCCGC | 0.072 ± 0.059
ATGGCGCA | 0.239 ± 0.057
CCCGAAAA | 0.0645 ± 0.051
ACCCAAAG | 0.0519 ± 0.028
CAGGTCCG | -0.237 ± 0.054
GATGGCAC | 0.03519 ± 8.5e-05
ATATGAAG | -0.0272 ± 0.098
AACATACG | 0.273 ± 0.019
AGGCGGGG | 0.259 ± 0.092
CATCATAA | 0.142 ± 0.0093
AACCTATA | 0.0842 ± 0.034
GTCGTAAC | 0.00633 ± 0.033
CCCGTGTC | -0.222 ± 0.044
ACCCTCCA | 0.0708 ± 0.031
AAGGCACT | 0.0491 ± 0.026
GCACTAGC | 0.109 ± 0.017

Sequence | PBM 8-mer E-score
ACCCCAGT | 0.336 ± 0.028
AGAAATTA | 0.0685 ± 0.035
ATCACCGA | -0.0646 ± 0.084
TACCCTCA | 0.0472 ± 0.026
AATCCCGT | -0.000655 ± 0.018
CACCCCTC | 0.278 ± 0.026
CACACGTG | 0.338 ± 0.022
GCTAGAAC | -0.0972 ± 0.085
ATGCGAGA | -0.0394 ± 0.1
ACTACACA | 0.266 ± 0.055
ATCATAAT | 0.232 ± 0.024
GAATCTAC | 0.0758 ± 0.0052
AGGGGCTC | 0.0348 ± 0.035
ATGAAATA | 0.169 ± 0.024
CCCCCAAC | -0.195 ± 0.066
ACGTGAAA | 0.238 ± 0.035
CTCGTGCA | 0.0182 ± 0.011
GGGCGACC | -0.0448 ± 0.029
GAATACAA | 0.164 ± 0.0018
ATATTGAA | 0.0093 ± 0.059
GCGAACCA | -0.037 ± 0.021
GAACGTGA | 0.00502 ± 0.1
AAGTCAGC | -0.0311 ± 0.05
CGAAGTCA | -0.106 ± 0.12
ATGCCATG | 0.026 ± 0.072

Sequence | PBM 8-mer E-score
ATTAGTTA | 0.233 ± 0.039
CGTAATAG | 0.168 ± 0.063
ATCGCTAC | -0.0426 ± 0.015
CGTTCTAC | 0.0207 ± 0.027
ATTTGGGA | 0.209 ± 0.0036
CGCGCGCG | -0.0393 ± 0.0083
ACTTTGCG | 0.0825 ± 0.063
CAAACTAA | 0.0893 ± 0.026
TAACGTTA | 0.0083 ± 0.027
ATAAATAG | 0.111 ± 0.04
CCTAGAGC | -0.0448 ± 0.0096
AACCATAA | 0.13 ± 0.018
CCCCCTCC | -0.0384 ± 0.17
GTCCCCAA | 0.0368 ± 0.035
CCAAAACG | -0.0328 ± 0.043
AGTAGGGC | 0.0716 ± 0.0035
ACAATTGA | 0.194 ± 0.031
AAAAATAT | 0.16 ± 0.01
AGGCGGGC | 0.00216 ± 0.077
TTAGATAA | 0.113 ± 0.021
CGTAATTA | 0.202 ± 0.046
ACTTACCC | 0.166 ± 0.053
ATATAGCC | 0.234 ± 0.01
ACGCCCCA | 0.287 ± 0.062
TCAATTGA | 0.1 ± 0.058

Sequence | PBM 8-mer E-score
CCTTTCAC | 0.0485 ± 0.022
AATAAAAA | 0.187 ± 0.046
AGCGCTCA | -0.0925 ± 0.0074
AATCCCCC | -0.219 ± 0.0031
AATTAAAT | 0.235 ± 0.011
CAATAACG | 0.105 ± 0.029
CGGCGTGA | -0.113 ± 0.017
GAACTAGA | 0.067 ± 0.017
CAGGAGTC | -0.0911 ± 0.039
ATATTAAA | 0.234 ± 0.046
ACCGTGAG | -0.24 ± 0.025
AAACAGAT | -0.0777 ± 0.083
AAGTGCCC | 0.0017 ± 0.086
AAGATACA | 0.245 ± 0.033
CCACGGTA | -0.185 ± 0.042
AAGGCCGA | -0.0488 ± 0.013
ATATTTCC | -0.00852 ± 0.065
AATTTAAA | 0.0161 ± 0.022
CACCCCAG | 0.262 ± 0.015
ACGATGAG | 0.0498 ± 0.025
GTGCATCA | 0.0577 ± 0.073
AAATTCCA | 0.243 ± 0.0059

Reference: the supplement of paper PMC12636033
